# Experimental data reported in PubChem BioAssay (Tox21).
# Records with an inconclusive call do not appear. Active and inactive are the calls of the source. The call rests on the fitted dose curve.
# Experiment: qHTS assay for small molecule disruptors of the mitochondrial membrane potential - cell viability (AID 720634); further: nearly all actives have a fitted effect of over 20% in size;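 on activity change, negative = cytotoxicity: human HepG2 liver cancer cells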
# Details: HepG2 viability, ATP luminescence (CellTiter-Glo), 1 h; series mostly up to 83.2 µM; activity change, negative = cytotoxicity: at the top concentration
# Procedure, shortened: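 Same-well counter-screen: following the MMP dye addition, CellTiter-Glo was added to 1 hr compound-treated HepG2 cells and luminescence read after 30 min at room temperature.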
# On the % scale 0 is the no-effect control and ±100 the full control effect; potency means the concentration at half of the fitted maximal effect.
Compound,"activity change, negative = cytotoxicity",Potency
CCCCCC(O)/C=C/C=O (stereo not given),4.47% (inactive),
O=C(Cn1c(=O)sc2ccc(Cl)cc21)N1CCN(CCO)CC1,9.56% (inactive),
COc1ccc2c(c1)OC(C)(C)C(c1ccccc1)C2c1ccc(OCCN2CCCC2)cc1 (stereo not given),10.9% (inactive),
CCCCCCOc1ccc(C(=N)N(CCCC)CCCC)c2ccccc12,,26.6 µM (active)
C[C@H](N)C(=O)N[C@@H](C)P(=O)(O)O,8.34% (inactive),
OC[C@H]1OC([S-])[C@H](O)[C@@H](O)[C@@H]1O.[Au+] (stereo not given in full),9.52% (inactive),
CC[C@@H](C(=O)[C@@H](C)[C@@H](O)[C@H](C)[C@@H]1O[C@@H]([C@@H](CC)C(=O)O)CC[C@@H]1C)[C@H]1O[C@]2(C=C[C@@H](O)[C@]3(CC[C@@](C)([C@H]4CC[C@](O)(CC)[C@H](C)O4)O3)O2)[C@H](C)C[C@@H]1C,6.49% (inactive),
C=C1CC[C@H](O)CC1=C/C=C1\CCC[C@]2(C)[C@@H]([C@H](C)CCCC(C)(C)O)CC[C@@H]12,-7.95% (inactive),
O=C(COc1ccc(Cl)cc1)OCCNC12CC3CC(CC(C3)C1)C2,6.05% (inactive),
CCOC(=O)Oc1c(OC)cc(C(=O)O[C@@H]2C[C@@H]3CN4CCc5c([nH]c6cc(OC)ccc56)[C@H]4C[C@@H]3[C@H](C(=O)OC)[C@H]2OC)cc1OC,,10.1 µM (active)
Nc1nc2[nH]cc(CCc3ccc(C(=O)N[C@@H](CCC(=O)O)C(=O)O)cc3)c2c(=O)[nH]1,1.73% (inactive),
CC(CC(c1ccccc1)c1ccccc1)NC(C)(C)C (stereo not given),6.77% (inactive),
NC[C@@H]1O[C@H](O[C@H]2[C@@H](O)[C@H](O[C@@H]3[C@@H](O)[C@H](N)C[C@H](N)[C@H]3O[C@H]3O[C@H](CN)[C@@H](O)[C@H](O)[C@H]3N)O[C@@H]2CO)[C@H](N)[C@@H](O)[C@@H]1O,5.28% (inactive),
OC1OC[C@@H](O)[C@H](O)[C@@H]1O (stereo not given in full),-3.46% (inactive),
CCN(CC)c1ccc(C(=C2C=CC(=[N+](CC)CC)C=C2)c2ccccc2)cc1,-26.1% (inactive),
CC(CCc1ccc(O)cc1)NCC(O)c1ccc(O)cc1 (stereo not given),-5.37% (inactive),
CC(=O)Nc1c(I)c(C(=O)O)c(I)c(N(C)C(C)=O)c1I,-0.756% (inactive),
C[C@]12C=CC(=O)N[C@@H]1CC[C@@H]1[C@@H]2CC[C@]2(C)[C@@H](C(=O)Nc3cc(C(F)(F)F)ccc3C(F)(F)F)CC[C@@H]12,-8.72% (inactive),

Compound,"activity change, negative = cytotoxicity",Potency
CCC(Oc1ccccc1)C(=O)N[C@@H]1C(=O)N2[C@@H]1SC(C)(C)[C@@H]2C(=O)O (stereo not given in full),-18.1% (inactive),
COc1c(O[C@@H]2O[C@H](CO)[C@@H](O)[C@H](O)[C@H]2O)cc2c(c1OC)-c1ccc(SC)c(=O)cc1[C@@H](NC(C)=O)CC2,13.5% [at 39.1 µM] (inactive),
CC[C@@H]1/C=C(\C)C[C@H](C)C[C@H](OC)[C@H]2O[C@@](O)(C(=O)C(=O)N3CCCC[C@H]3C(=O)O[C@H](/C(C)=C/[C@@H]3CC[C@@H](Cl)[C@H](OC)C3)[C@H](C)[C@@H](O)CC1=O)[C@H](C)C[C@@H]2OC,7.12% (inactive),
C[C@H](O)[C@H](O)[C@H]1CNc2nc(N)[nH]c(=O)c2N1,27.2% (inactive),
COc1ccc(C[C@H](N)C(=O)N[C@H]2[C@@H](O)[C@H](n3cnc4c(N(C)C)ncnc43)O[C@@H]2CO)cc1,13.4% (inactive),
O=C(NNCNNC(=O)c1ccncc1)c1ccncc1,1.24% (inactive),
CC(O)[C@H]1CC[C@H]2[C@@H]3CC[C@@H]4C[C@@H](O)CC[C@]4(C)[C@H]3CC[C@]12C (stereo not given in full),7.47% (inactive),
CCCCc1cc2c(=O)c(C(=O)OC)c[nH]c2cc1OCc1ccccc1,13.2% (inactive),
C=C[C@]1(C)C[C@@H](OC(=O)CSCCN(CC)CC)[C@]2(C)[C@H](C)CC[C@]3(CCC(=O)[C@H]32)[C@@H](C)[C@@H]1O,7.04% (inactive),
CCCCCCCCCCCCCCCCCC(=O)OCC(C)O (stereo not given),-5.49% (inactive),
CCCCC[C@H](O)/C=C/[C@@H]1[C@H]2C/C(=C/CCCC(=O)O)O[C@H]2C[C@H]1O,8.48% (inactive),
CCOC(=O)[C@@H](N)CS,-16.8% (inactive),
CC1(C)S[C@@H]2[C@H](NC(=O)C(N)c3ccccc3)C(=O)N2[C@H]1C(=O)OC1OC(=O)c2ccccc21 (stereo not given in full),7.65% [at 39.1 µM] (inactive),
CN1CCc2c(c3ccccc3n2Cc2ccccc2)C1,-8.12% [at 39.1 µM] (inactive),
CN(C)CCOc1ccccc1Cc1ccccc1 (tested in a mixture with another compound),-5.11% (inactive),
CCOC(=O)c1c[nH]c2cc(OCC(C)C)c(OCC(C)C)cc2c1=O,-2.13% (inactive),
CN(CCO)CC(O)Cn1cnc2c1c(=O)n(C)c(=O)n2C (stereo not given) (tested in a mixture with another compound),-1.91% (inactive),
